An excerpt weighted towards active compounds, which were near 3.9% of everything screened.
esBAF inh: inhibitors of esBAF chromatin remodeling in mouse ES cells; Bmi1-luciferase knock-in reporter, 24 h; 100% = twice the neutral-well signal; reporter increase, % at 12.5 µM; 2% of 350,000 active; AID 602393; in the data active means activation above about 40%; inconclusive means no clear call, values can overlap the other calls;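 further: a rise in the Bmi1 reporter signal indicates esBAF inhibition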
MITF TRPM1 HTS: increases MITF-driven TRPM1 promoter luciferase signal; SK-MEL-5 TRPM1-promoter luciferase, 24 h; % of positive control, neutral wells = 0; activation, % at 12.5 µM; 0.75% of 300,000 active; AID 588334;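 active means mean activation of at least 80% with every replicate also reaching 80%; inconclusive means mean reaches 80% but some replicate falls short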
HSF1 inh: HSF1 inhibition | activity change, negative = inhibition, % at 7.5 µM (by protocol) | NIH3T3-HGL HSE-luciferase, MG132-induced, luminescence 8 h; active compounds read low | 0.77% of 300,000 active | AID 2098;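 active means more than half of replicate wells show activity change below -50%, luminescence cut by over half; inconclusive means some wells, but at most half, below -50%; inactive means no replicate well below -50%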;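 further: luciferase reports HSF-1 transcriptional activity via heat shock element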
Wnt act: Wnt/beta-catenin pathway activation | AID 743398 | 1.2% of 300,000 active | Wnt/beta-catenin reporter cell assay, activator, plate reader | activation, % at 9.35 µM; in the data active means activation above about 30%, passing the limit was not always enough; inconclusive means no clear call, values can overlap the other calls
HSF-1 act: increases HSF-1 driven luciferase reporter signal. NIH3T3-HGL HSF-1 luciferase reporter, MG132, 8 h; 100% = twice DMSO control signal. activation, % at 9 µM. 1.7% of 300,000 active. AID 504408;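 active means mean replicate activation of at least 50% with a set share of replicates each reaching 50%; inconclusive means only one of those two conditions met; inactive means mean below 50% and too few replicates reaching it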
Hits are given with their value; . = inactive; ? = inconclusive; / = not tested or not shown.

SMILES | esBAF inh | MITF TRPM1 HTS | HSF1 inh | Wnt act | HSF-1 act
COc1ccc(C(=O)COC(=O)c2cccs2)cc1 | 67.8 | . | / | 53.9 | /
Cc1csc(NC(=O)Cc2c(F)cccc2Cl)n1 | 62 | / | . | . | .
COc1ccccc1NC(=O)c1cnc(SCC(=O)NCC2CCCO2)n(C)c1=O (stereo unspecified) | . | . | . | 32.3 | 170.9
C[C@H](CO)N1C[C@H](C)[C@@H](CN(C)C(=O)Nc2cccc3ccccc23)OCCCC[C@H](C)Oc2ccc(NC(=O)Nc3ccc(C(F)(F)F)cc3)cc2C1=O | . | / | / | / | /
COC(=O)CCC(=O)COc1ccc(OC)cc1C#N | . | 114 | . | / | 52
Cn1c(=O)c2c(ncn2CC(=O)OCC(=O)NCc2ccccc2Cl)n(C)c1=O | / | . | / | 36 | /
Cn1c(CCNC(=O)c2ccccc2)nc2cc(NC(=O)c3ccco3)ccc21 | . | / | . | . | .
O=C(C1CCC1)N1C[C@@H]2[C@H](c3ccccc31)[C@@H](CO)N2S(=O)(=O)c1ccccc1 | . | / | / | / | /
COc1ccc(/C=C/c2ccc3ccccc3[n+]2C)cc1OC | 55 | . | . | / | .
C[C@@H]1CCCCO[C@H](CN(C)Cc2ccccc2)[C@@H](C)CN([C@H](C)CO)C(=O)c2cc(NC(=O)Nc3ccccc3)ccc2O1 | . | / | / | / | /
O=C(C1=C[C@H](c2ccc(Br)cc2)C[C@H](OCCCCO)O1)N1CCN(Cc2ccc3c(c2)OCO3)CC1 | . | . | -54 | / | .
COc1ccc(-n2c(C)cc(/C=C3\SC(=O)NC3=O)c2C)cc1 | ? | . | . | . | .
O=C(Nc1ccccc1C(=O)Nc1ccc(Br)cn1)c1ccccc1Cl | . | . | / | . | /
C[C@H](CO)N1C[C@H](C)[C@H](CN(C)S(=O)(=O)c2cccs2)Oc2ncc(C#CC(C)(C)O)cc2C1=O | . | / | / | / | /
Nc1ccc(N=Nc2ccc(O)cc2)c(N)n1 | / | . | / | . | /
CCS(=O)(=O)c1ccc2oc(Nc3ccccc3Br)nc2c1 | / | 100 | . | 36 | .
Cc1ccc(OC(=O)COc2ccccc2C)c(-n2nc3ccccc3n2)c1 | . | . | . | . | .
CC(=O)Nc1sc2c(c1C#N)CCC(C)C2 (stereo unspecified) | . | . | . | . | .
COc1ccc2cc(C(=O)CS(=O)(=O)c3ccccc3)c(=O)oc2c1 | . | . | . | . | .
CCCNC(=O)C[C@H]1CC[C@@H]2[C@@H](COc3ccc(NC(=O)COC)cc3C(=O)N2C)O1 | . | / | / | / | /
C=CCOc1ccc2c(OC)c3ccoc3nc2c1OC | 48 | . | . | 35 | .
O=C(Cc1ccccc1)N1CCC(c2ccccc2)C1 (stereo unspecified) | 46 | . | . | . | .
C[C@H](CO)N1C[C@H](C)[C@H](CN(C)S(=O)(=O)c2ccc(F)cc2)Oc2ncc(C#Cc3cccc(F)c3)cc2C1=O | . | / | / | / | /
Cc1cccc(COc2ccc(/C=N/NC(=O)c3nnn(-c4nonc4N)c3CN3CCCCC3)cc2)c1 | ? | . | . | . | .
CC(C)NC(=O)NCC[C@H]1CC[C@@H](NC(=O)c2ccc(F)cc2)[C@@H](CO)O1 | . | / | / | / | /
SMILES | esBAF inh | MITF TRPM1 HTS | HSF1 inh | Wnt act | HSF-1 act
COC(=O)c1c(-c2ccncc2)csc1NC(=O)c1ccoc1C | . | 88.2 | . | / | .
COCC1CCN(C(=O)c2cc(COc3ccc(F)cc3F)on2)C1 (stereo unspecified) | . | . | . | . | .
CCOc1ccc(N/C=C/C(=O)c2ccc3ccccc3c2)c([N+](=O)[O-])c1 | 50 | . | . | . | .
COCC(=O)Nc1ccc2c(c1)OC[C@H](C)N(C(=O)c1ccncc1)C[C@@H](C)[C@@H](OC)CN(C)C2=O | . | / | / | / | /
Cc1cc(N/N=C/c2ccc([N+](=O)[O-])o2)nc2ccccc12 | / | . | . | . | 65
Cc1cnc(C(=O)Nc2ccc(F)c(F)c2)cn1 | 61.8 | . | . | / | .
Cc1ccnc(Nc2nc(-c3ccccc3)cs2)c1 | . | . | . | . | .
O=C(C1CCC1)N1CCCCN2[C@H](C1)[C@@H](c1ccc(-c3cccc(F)c3)cc1)[C@@H]2CO | . | / | / | / | /
C[C@@H]1CN([C@H](C)CO)C(=O)c2cc(C#CCc3ccccc3)cnc2O[C@H]1CN(C)C(=O)C1CCOCC1 | . | / | / | / | /
Clc1ccccc1/C=C/c1nc(-c2cccnc2)no1 | . | 84 | . | 39 | .
Cc1cc(C)cc(NC(=O)Nc2ccc(NC(=O)c3ccccc3O)cc2)c1 | . | . | . | . | .
CCCNc1nc(C)nc2c1cnn2CCc1ccccc1 | . | . | . | / | .
COc1ccc(C(=O)/C=C/c2ccc(OC)c(CN3CCOCC3)c2)cc1 | / | . | . | . | .
COc1ccc(C(O)c2nc(-c3cnc4ccccc4c3)cs2)cc1 (stereo unspecified) | 49 | / | / | . | /
Cc1cc(C)n(CC(=O)NC2CCCc3c2cnn3-c2ccc(C)c(C)c2)n1 (stereo unspecified) | 59 | . | . | . | .
COc1cccc2c1C(=O)c1c(O)c3c(c(O)c1C2=O)C[C@@](O)(C(C)=O)C[C@@H]3O[C@H]1C[C@H](N)[C@H](O)[C@H](C)O1 | . | . | / | . | /
COc1ccc(NC(=O)N(C)C[C@@H]2OCCCC[C@H](C)Oc3ccc(NC(=O)Nc4ccc5c(c4)OCO5)cc3C(=O)N([C@@H](C)CO)C[C@H]2C)cc1 | . | / | / | / | /
COc1cc(C(=O)NCC2CCCO2)ccc1OCc1ccc(Cl)cc1Cl (stereo unspecified) | . | . | . | . | 72
COCC(=O)N(C)C[C@@H]1Oc2cc(-c3ccc(C#N)cc3)ccc2S(=O)(=O)N([C@@H](C)CO)C[C@@H]1C | . | / | / | / | /
C[C@H](CO)N1C[C@H](C)[C@H](CN(C)C(=O)Nc2ccccc2)OCCCC[C@H](C)Oc2ccc(NC(=O)Nc3ccc4c(c3)OCO4)cc2C1=O | 49 | / | / | / | /
CC1CC(C)CN(C(=O)CCNS(=O)(=O)c2cccs2)C1 (stereo unspecified) | / | . | . | . | .
CN(/N=C/c1ccc2c(c1)OCO2)c1ccccc1 | 51 | 118 | . | / | .
COc1ccc(S(=O)(=O)N(C)C[C@@H]2OCCCC[C@H](C)Oc3ccc(NS(=O)(=O)c4c(C)noc4C)cc3C(=O)N([C@H](C)CO)C[C@@H]2C)cc1 | . | / | / | / | /
CCC(=O)Nc1ccc(Br)cn1 | . | . | . | . | .
O=C(Nc1ccc(Cl)cc1)N[C@@H]1CC[C@H](CCn2cc(C3(O)CCCC3)nn2)O[C@H]1CO | . | / | / | / | /
SMILES | esBAF inh | MITF TRPM1 HTS | HSF1 inh | Wnt act | HSF-1 act
CC1=NNC(=O)C1CC(=O)N/N=C/C(Br)=C/c1ccccc1 (stereo unspecified) | / | / | . | . | .
Cc1ccccc1-c1ccc([C@H]2[C@H](CO)N3CCCCN(C(=O)c4cccnc4)C[C@@H]23)cc1 | . | / | / | / | /
CC(O)c1nc2ccccc2n1Cc1nnc(-c2ccc(Cl)cc2)o1 (stereo unspecified) | . | / | -55.7 | / | .
CCOc1ccc(C(=O)c2cccs2)cc1 | 47.7 | . | . | . | .
CCOC(=O)CSC1=C(C#N)C(C)C2=C(CCCC2=O)N1 (stereo unspecified) | 62.3 | / | . | / | .
C=CCn1c(O)c(N=NC(=S)Nc2ccc(OC)c(Cl)c2)c2ccccc21 | . | . | . | . | 55
CC(C)Cc1cc(C(=O)Nc2ccc(F)cc2F)no1 | 79 | . | . | . | .
Cc1ccc(C)c(OCc2cc(C(=O)N3CC[C@@H]4CCCC[C@H]4C3)no2)c1 | 54 | . | . | . | .
CO[C@@H]1CN(C)C(=O)c2cc(NS(=O)(=O)c3ccccc3C)ccc2OC[C@@H](C)NC[C@@H]1C | . | / | / | / | /
